Results reported in the supplement of paper PMC8728848.
The sample as a whole holds a higher share of the strongest signals than the screen did.

Key:
Experiment in all cases: glycan array binding signal (z-score within array); higher = stronger binding
Settings in all cases: glycan notation: IUPAC condensed, linker removed
[1] = target: Fuc(a1-2)Gal(b1-3)GalNAc(a1-3)[Fuc(a1-2)]Gal(b1-4)Glc
Summary of the method: (§1)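 Columns mapping to the same glycan were averaged after glycan names were converted to IUPAC-condensed notation. The data come from 3228 arrays in the Consortium for Functional Glycomics database, limited to those with an available protein sequence. Binding is reported as a within-array Z-score averaged across arrays of one protein sequence and across linkers.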

[2] = target: Fuc(a1-2)Gal(b1-3)GalNAc(b1-3)Gal
Summary of the method: as §1

[3] = target: Fuc(a1-2)Gal(b1-3)GlcNAc(b1-2)Man(a1-3)[Fuc(a1-2)Gal(b1-3)GlcNAc(b1-2)Man(a1-6)]Man(b1-4)GlcNAc(b1-4)[Fuc(a1-6)]GlcNAc
Summary of the method: as §1

[4] = target: Fuc(a1-2)Gal(b1-3)GlcNAc6S
Summary of the method: as §1

Fuc(a1-2)Gal(b1-4)Glc = target: Fuc(a1-2)Gal(b1-4)Glc
Summary of the method: as §1

[5] = target: Fuc(a1-2)[Gal(a1-3)]Gal(b1-4)GlcNAc(b1-2)Man
Summary of the method: as §1

[6] = target: Fuc(a1-2)[GalNAc(a1-3)]Gal(b1-3)GlcNAc(b1-6)GalNAc
Summary of the method: as §1

[7] = target: Fuc(a1-2)[GalNAc(a1-3)]Gal(b1-4)GlcNAc(b1-6)GalNAc
Summary of the method: as §1

[8] = target: Fuc(a1-2)[GalNAc(a1-3)]Gal(b1-4)[Fuc(a1-3)]GlcNAc
Summary of the method: as §1

[9] = target: Fuc(a1-2)[GalNAc(a1-4)]Gal(b1-4)GlcNAc
Summary of the method: as §1

[10] = target: Fuc(a1-3)[GalNAc(b1-4)]GlcNAc6S
Summary of the method: as §1

Gal(a1-3)Gal = target: Gal(a1-3)Gal
Summary of the method: as §1

Gal(a1-4)Gal(b1-4)GlcNAc = target: Gal(a1-4)Gal(b1-4)GlcNAc
Summary of the method: as §1

Gal(b1-2)Gal = target: Gal(b1-2)Gal
Summary of the method: as §1

[11] = target: Gal(b1-3)GlcNAc(b1-2)Man(a1-3)[Gal(b1-3)GlcNAc(b1-2)Man(a1-6)]Man(b1-4)GlcNAc(b1-4)[Fuc(a1-6)]GlcNAc
Summary of the method: as §1

[12] = target: Gal(b1-3)GlcNAc(b1-2)[Gal(b1-3)GlcNAc(b1-6)]Man(a1-6)[Gal(b1-3)GlcNAc(b1-2)Man(a1-3)]Man(b1-4)GlcNAc(b1-4)GlcNAc
Summary of the method: as §1

[13] = target: Gal(b1-3)GlcNAc(b1-3)Gal(b1-4)[Fuc(a1-3)]GlcNAc(b1-6)[Gal(b1-3)GlcNAc(b1-3)]Gal(b1-4)Glc
Summary of the method: as §1

[14] = target: Gal(b1-3)[Fuc(a1-4)]GlcNAc(b1-6)GalNAc
Summary of the method: as §1

[15] = target: Gal(b1-3)[Neu5Ac(a2-6)]GalNAc
Summary of the method: as §1

[16] = target: Gal(b1-4)GlcNAc(b1-2)[Gal(b1-4)GlcNAc(b1-6)]Man(a1-6)[Gal(b1-4)GlcNAc(b1-2)Man(a1-3)]Man(b1-4)GlcNAc(b1-4)GlcNAc
Summary of the method: as §1

[17] = target: Gal(b1-4)GlcNAc(b1-2)[Gal(b1-4)GlcNAc(b1-6)]Man(a1-6)[Gal(b1-4)GlcNAc(b1-2)Man(a1-3)]Man(b1-4)GlcNAc(b1-4)[Fuc(a1-6)]GlcNAc
Summary of the method: as §1

[18] = target: Gal(b1-4)GlcNAc(b1-3)Gal(b1-4)GlcNAc(b1-3)Gal(b1-4)GlcNAc(b1-3)Gal(b1-4)GlcNAc(b1-3)Gal(b1-4)GlcNAc(b1-2)[Gal(b1-4)GlcNAc(b1-3)Gal(b1-4)GlcNAc(b1-3)Gal(b1-4)GlcNAc(b1-3)Gal(b1-4)GlcNAc(b1-3)Gal(b1-4)GlcNAc(b1-6)]Man(a1-6)[Gal(b1-4)GlcNAc(b1-3)Gal(b1-4)GlcNAc(b1-3)Gal(b1-4)GlcNAc(b1-3)Gal(b1-4)GlcNAc(b1-3)Gal(b1-4)GlcNAc(b1-2)Man(a1-3)]Man(b1-4)GlcNAc(b1-4)[Fuc(a1-6)]GlcNAc
Summary of the method: as §1

Gal4S(b1-4)GlcNAc = target: Gal4S(b1-4)GlcNAc
Summary of the method: as §1

GalNAc(b1-3)Gal = target: GalNAc(b1-3)Gal
Summary of the method: as §1

GalNAc(b1-4)GlcNAc = target: GalNAc(b1-4)GlcNAc
Summary of the method: as §1

GalNAc3S(b1-4)GlcNAc3S = target: GalNAc3S(b1-4)GlcNAc3S
Summary of the method: as §1

GalNAc6S(b1-4)GlcNAc = target: GalNAc6S(b1-4)GlcNAc
Summary of the method: as §1

[19] = target: GlcNAc(b1-3)Gal(b1-4)GlcNAc(b1-2)[GlcNAc(b1-3)Gal(b1-4)GlcNAc(b1-6)]Man(a1-6)[GlcNAc(b1-3)Gal(b1-4)GlcNAc(b1-2)Man(a1-3)]Man(b1-4)GlcNAc(b1-4)GlcNAc
Summary of the method: as §1

[20] = target: GlcNAc(b1-3)Gal(b1-4)GlcNAc(b1-3)Gal(b1-4)GlcNAc(b1-2)Man(a1-3)[GlcNAc(b1-3)Gal(b1-4)GlcNAc(b1-3)Gal(b1-4)GlcNAc(b1-2)Man(a1-6)]Man(b1-4)GlcNAc(b1-4)[Fuc(a1-6)]GlcNAc
Summary of the method: as §1

[21] = target: GlcNAc(b1-4)[GlcNAc(b1-6)]GalNAc
Summary of the method: as §1

B1: Cohesin-mDC-ASGPR (Macaca mulatta) (protein)
chain: LDITSHHHHHHDDLDAVRIKVDTVNAKPGDTVRIPVRFSGIPSKGIANCDFVYSYDPNVLEIIEIEPGDIIVDPNPDKSFDTAVYPDRKIIVFLFAEDSGTGAYAITKDGVFATIVAKVKEGAPNGLSVIKFVEVGGFANNDLVEQKTQFFDGGVNVGDTTEPATPTTPVTTPTTTDDLDAASSQNSKFQRDLVTLRTDFSNFTSNTVAEIQALTSQGSSVEEMIASLKAEVEVIKQEQQAVHSEMLLRVQRLMQDLNKLTCQVATLKNNASTERTCCPVNWVEHQDSCYWFSRSGMPWAEAEKHCQLENAHLVVINSREEQNFVQEHLSFAYTWMGLSDREGAWKWVDGTDYETGFQNWKPGQPDDWQGHGLGGGEDCAHFHPDGRWNDDVCQRPYYWVCEAGLTQASQESH
glycan array binding signal (z-score) [1]: -0.406
glycan array binding signal (z-score) [2]: 0.568
glycan array binding signal (z-score) [3]: -0.227
glycan array binding signal (z-score) [4]: 0.873
glycan array binding signal (z-score) (Fuc(a1-2)Gal(b1-4)Glc): -0.387
glycan array binding signal (z-score) [5]: -0.34
glycan array binding signal (z-score) [6]: 3.22
glycan array binding signal (z-score) [7]: 3.46
glycan array binding signal (z-score) [8]: 0.425
glycan array binding signal (z-score) [9]: 3.47
glycan array binding signal (z-score) [10]: 3.4
glycan array binding signal (z-score) (Gal(a1-3)Gal): -0.427
glycan array binding signal (z-score) (Gal(a1-4)Gal(b1-4)GlcNAc): -0.412
glycan array binding signal (z-score) (Gal(b1-2)Gal): -0.312
glycan array binding signal (z-score) [11]: -0.402
glycan array binding signal (z-score) [12]: -0.399
glycan array binding signal (z-score) [13]: -0.418
glycan array binding signal (z-score) [14]: 3.02
glycan array binding signal (z-score) [15]: -0.372
glycan array binding signal (z-score) [16]: -0.394
glycan array binding signal (z-score) [17]: -0.418
glycan array binding signal (z-score) [18]: -0.379
glycan array binding signal (z-score) (Gal4S(b1-4)GlcNAc): -0.407
glycan array binding signal (z-score) (GalNAc(b1-3)Gal): 3.51
glycan array binding signal (z-score) (GalNAc(b1-4)GlcNAc): 3.5
glycan array binding signal (z-score) (GalNAc3S(b1-4)GlcNAc3S): -0.428
glycan array binding signal (z-score) (GalNAc6S(b1-4)GlcNAc): 3.82
glycan array binding signal (z-score) [19]: -0.07
glycan array binding signal (z-score) [20]: -0.329
glycan array binding signal (z-score) [21]: -0.393
